Structures are written as SMILES. Among all 220,000 compounds or so, about 3,300 (1.5%) were called active. The entries come from a sample that favours actives as a whole. A number with no mark means an inactive call.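 Rule for the calls: active = compounds that cut the protein-peptide binding signal by more than 50% relative to plate controls in a single-dose test; inactive = the rest.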

Sequence of Induced myeloid leukemia cell differentiation protein Mcl-1 (Homo sapiens) (Q07820 whole entry, looked up): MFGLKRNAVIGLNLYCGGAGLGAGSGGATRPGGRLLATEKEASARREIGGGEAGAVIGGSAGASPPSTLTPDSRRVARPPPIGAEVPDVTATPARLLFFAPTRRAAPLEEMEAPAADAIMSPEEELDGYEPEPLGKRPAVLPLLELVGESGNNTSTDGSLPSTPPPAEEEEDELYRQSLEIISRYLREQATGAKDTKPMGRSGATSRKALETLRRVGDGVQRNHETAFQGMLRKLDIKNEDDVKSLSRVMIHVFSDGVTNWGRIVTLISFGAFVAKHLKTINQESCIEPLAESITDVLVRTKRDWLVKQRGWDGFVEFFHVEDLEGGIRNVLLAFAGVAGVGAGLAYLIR

This assay concerns the target Induced myeloid leukemia cell differentiation protein Mcl-1 (Homo sapiens) (UniProt Q07820). As to the kind of experiment: Mcl-1/Noxa binding inhibitors, primary screen, biochemical, TR-FRET, 1536-well (AID 1022).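 Note: His-tagged Mcl-1 with rhodamine Noxa BH3 peptide and terbium anti-His antibody; 0% = Mcl-1 plus Noxa peptide wells and 100% = peptide-only wells.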 The conditions noted are these: TR-FRET Mcl-1/Noxa peptide binding, 2 h; at 21.7 µM; hits give high values. (In general: TR-FRET usually uses a lanthanide donor and a delayed reading to cut background.)
Broadly, the inhibition is the drop in the measured response relative to a control, in per cent. As to `O=C(Nc1ccc(Cl)cc1)/C(=C1\CCCN1)[N+](=O)[O-]`, the inhibition is 9.38%.

In the case of `O=C(NCCc1ccccc1)Oc1ccc(Cl)cc1`, the inhibition was 7.49%.

`CCN1C(=O)/C(=c2\s/c(=C3\Sc4ccccc4N3C)c(=O)n2C)N(C)C1=S`: the inhibition was 46.4%. Next, `CC(C)CNC(=S)NC(=O)c1ccc(Cl)cc1`: 62.4% (active). As for `Cc1c(-c2cccc(Cl)c2)nc2ccccc2c1C(=O)OCC(=O)N(C)C1CCS(=O)(=O)C1` (centres undefined), the inhibition is 13.3%. In the case of `Cc1ccnc(Nc2nc3ccccc3s2)n1`, the inhibition is -8.28%.

`CCN(/N=C/c1ccccc1)c1cc(=O)n(C)c(=O)[nH]1`: the inhibition was 21%. In the case of `C/C(=N/NC(=O)c1ccn(C)n1)c1ccncc1` it was -1.7%. Next, `O=C(NNC(=S)Nc1ccccc1)c1cccc(S(=O)(=O)N2CCOCC2)c1`: 1.14%; `Cc1cc(N2CCN(c3ccccc3)CC2)nc(N2CCOCC2)n1`: 14.2%; `COc1ccc(COCC(O)CN2CCC(C(N)=O)CC2)cc1` (centres undefined): 4.43%. On to `O=C(NCc1ccccn1)c1ccc2nc(-c3ccco3)c(-c3ccco3)nc2c1`, for which the inhibition is 91.8% (active).

As for `COc1ccc(NC(=O)COc2ccc(C(=O)OCC(=O)N(C)C3CCS(=O)(=O)C3)cc2OC)cc1` (centres undefined), the inhibition was -10.9%. In the case of `CCOC(=O)C1CCN(C(=O)Nc2cccc(OC)c2)CC1`, the inhibition was -13.3%. With `COc1ccc(CC(=O)Nc2ccccc2NC(=O)c2ccco2)cc1OC`, the inhibition is 36.8%. Next, `Cc1nnc(Nc2ccccc2F)s1`: -14.1%; `COc1cc2c3c(c1)/C(=C1/SC(=S)NC1=O)C(=O)N3C(C)(C)C=C2C`: 64% (active). Consider `Cc1cc2c(cc1C)N(Cc1ccccc1)C1=NCCCN12`, for which the inhibition was -4.28%. Next, `C=CC1C(OC2OC(CO)C(O)C(O)C2O)OC=C(C(=O)OC)C1CC1CC(=O)CC(CC(=O)CCc2ccc(O)cc2)O1` (centres undefined): 18.5%. In the case of `O=C(C1=C(O)C(=O)N(c2ncccn2)C1c1cccs1)c1ccco1` (centres undefined) it was 55% (active); in that of `O=c1c(-c2ccc(Cl)cc2)[n+]([O-])c2ccccc2n1OCc1nc2ccccc2[nH]1`, -16.2%. On to `Cn1cccc1/C=C1\SC(=O)N(CC(=O)Nc2ccc(F)cc2)C1=O`, for which the inhibition was 12.7%. Next, `CN(C)c1ccc(/C=C/C(=O)c2ccc(O)cc2)cc1[N+](=O)[O-]`: 20.5%.

Turning to `CCOc1cc(/C=C(\C#N)c2nc(-c3cccs3)c(NC(C)=O)s2)ccc1O`, the inhibition is 24.5%. In the case of `CSc1n[nH]c(=S)n1N` it was -7.77%; in that of `Nc1ncc(-c2cc3ccccc3oc2=O)s1`, 21.7%; in that of `Cc1ccc(N2C(=O)CC(Nc3cccc4ccccc34)C2=O)cc1` (centres undefined), -23%. As for `Cn1nc(C(C)(C)C)c([N+](=O)[O-])c1C(N)=O`, the inhibition was 5.22%. For `COCCn1c(SCC(=O)Nc2cc(OC)ccc2OC)nc2c(c1=O)SC(C)C2` (centres undefined), the inhibition was 1.76%. As for `CC1=CC(C)(C)NC(=S)N1NC(=O)c1ccccc1Cl`, the inhibition is 5.81%. For `COCCN1C2=C(COC(C)(C)C2)C(=S)NC1c1ccccc1` (centres undefined), the inhibition was 1.37%. Regarding `COc1ccc(OCCC(=O)c2ccc(OC)cc2)cc1`, the inhibition was 16.6%. For the compound `Cn1c2ccccc2c(=O)c2c(=O)n(Cc3ccco3)c(COc3ccccc3)nc21`, the inhibition was 60% (active). For `O=C(CN1CCN(c2ccc(O)cc2)CC1)Nc1cc(S(=O)(=O)N2CCOCC2)ccc1Cl`, the inhibition was 49.8%.

As to `Cc1nn(CC(=O)Nc2ccc(C#N)cc2)c(C)c1[N+](=O)[O-]`, the inhibition is -6.04%. In the case of `O=c1cc(CN2CCN(S(=O)(=O)/C=C/c3ccccc3)CC2)c2ccc(O)cc2o1` it was 57.9% (active).

`Brc1ccc(-c2nnc(-c3ccccc3)o2)o1`: the inhibition is 8.68%. In the case of `O=C(CS(=O)(=O)c1ccc(C(F)(F)F)cn1)NNC(=O)c1ccccc1` it was -2.05%; in that of `NC(=O)N/N=C\c1cccs1`, -22.2%. Next, `CC(C)(C)NC(=O)NCc1ccco1`: 8.79%; `O=C1CSC(=S)N1/N=C/c1ccc(O)c([N+](=O)[O-])c1`: 85.6% (active); `Cc1ccc(S(=O)(=O)c2ccc(Cl)cc2)cc1S(=O)(=O)NC(C(=O)O)C(C)C` (centres undefined): 24%. For the compound `Nc1nnnn1/N=C/c1cc([N+](=O)[O-])ccc1O`, the inhibition is -18%. Consider `CCOc1ccc(N=C2SC(C(=O)O)CC(=O)N2C)cc1` (centres undefined), for which the inhibition is 16.1%.

Take `O=C(CN1CCOCC1)N/N=C/c1ccc(-c2ccc(Br)cc2)o1`: the inhibition is 10.4%. Next, `COc1ccc(Cl)cc1C(=O)Nc1ccc(N(C)C(C)=O)cc1`: 15.3%; `O=C(c1ccco1)N1CCN(CCOc2ccccc2)CC1`: 10.5%. `O=C(Nc1ccccc1)O/N=C1/CCCc2occc21`: the inhibition was 6.55%. Consider `Cc1ccc(-c2csc(-c3cc(C)on3)n2)cc1`, for which the inhibition was -2.5%.

Take `Cc1ccc(-c2ccc(/C=C(\C#N)C(N)=S)o2)c([N+](=O)[O-])c1`: the inhibition is 58.2% (active). As to `COCCNC(=O)Nc1ccc2nc(-c3ccco3)c(-c3ccco3)nc2c1`, the inhibition was 107% (active).

For `COc1cc(OC)c(-n2c(C)cc(C=O)c2C)cc1Cl`, the inhibition is 13.7%. For `O=C1CCCC(O)=C1N=Nc1ccc2ncsc2c1`, the inhibition is 62.8% (active). Consider `Cc1cc(NC(=O)Nc2ccc(Cl)cc2)n(-c2ccccc2)n1`, for which the inhibition was -3.74%. In the case of `CC(=O)Nc1cc(C(=O)O)ccc1S(=O)(=O)c1ccc(Cl)cc1` it was 57.8% (active).

Consider `COc1cc(C(CCN2CCN(c3ccccc3)CC2)c2c(OC)cc(OC)c3ccc(=O)oc23)cc(OC)c1OC` (centres undefined), for which the inhibition is 12.8%. `CC(C)c1ccc(Nc2nnc(SCC(=O)c3nnc(-c4ccccc4)o3)s2)cc1`: the inhibition was 104% (active). With `CS(=O)(=O)c1ccc(Cl)c(NC(=O)Nc2ccccc2)c1`, the inhibition was 2.41%. For the compound `COc1ccccc1CNC(=O)Cn1c(=O)oc2cc(Cl)ccc21`, the inhibition was -8.08%. Next, `CCn1c(COc2ccccc2)nnc1SCC(=O)NCc1ccco1`: -18.1%. Next, `Oc1ccc(/C=N/N(Cc2ccccc2)c2ccccc2)cc1`: 27%; `O=C(CN1CCN(S(=O)(=O)/C=C/c2ccccc2)CC1)Nc1ccc(N2CCOCC2)cc1`: 9.11%.

On to `Cc1cc(=O)[nH]c(=S)[nH]1`, for which the inhibition is 4.28%.

`S=c1[nH]nc(-c2ccco2)n1/N=C/c1ccccc1`: the inhibition was 32.5%. In the case of `Cc1ccc(NC(=O)/C(=C/c2ccc([N+](=O)[O-])cc2)NC(=O)c2ccccc2)cc1` it was 3.04%; in that of `Cc1ccc(CN(C)CC(=O)Nc2cccc([N+](=O)[O-])c2)o1`, -9.25%; in that of `CN(C)C(=S)Nc1ccc(Br)cc1Cl`, -1.61%.

`CN(C)S(=O)(=O)c1cccc(-c2nn(-c3ccccc3)cc2/C=C2\SC(=S)N(CC(=O)O)C2=O)c1`: the inhibition was 74.1% (active).

For the compound `COc1cccc(C(=O)n2ccc(-c3cccs3)n2)c1`, the inhibition is 1.68%. Next, `CCOC(=O)N1CCN(C(c2cccnc2)c2ccc3cccnc3c2O)CC1` (centres undefined): 61.5% (active); `CCCc1nc2oc3c(=O)[nH]cnc3c2c2c1COC(C)(C)C2`: -3.33%; `CC(=O)Nc1cccc(/C(C)=N/NC(=O)c2ccccc2Cl)c1`: 12.1%.

`C=CCC(Nc1ccccc1)c1cccc(OC)c1OC` (centres undefined): the inhibition is 5.76%.

For `Cc1c(C)c(C)c2[nH]c(=S)[nH]c2c1C`, the inhibition is 2.53%.

As for `O=S(=O)(c1ccc(F)cc1)N1CC=C(c2ccccc2)CC1`, the inhibition is -8.68%.

In the case of `C/C(=N\Nc1cccc(C(=O)O)c1)c1ccc2c(c1)Nc1ccccc1S2`, the inhibition is 78.5% (active). Turning to `Cc1cnc(NC(=O)Cn2cnc3c2c(=O)n(C)c(=O)n3C)s1`, the inhibition was 3.66%.

As to `COC(=O)c1cc(=O)n(-c2c(Cl)cc(C(F)(F)F)cc2Cl)[nH]1`, the inhibition was 3.78%. `COc1ccc(OC)c(Nc2nc(-c3ccc(O)c(O)c3)cs2)c1`: the inhibition was 69.2% (active). Next, `COc1cccc(N2C(=O)CC(N3CCc4ccccc4C3)C2=O)c1` (centres undefined): -10.9%; `O=C(C1=C(O)C(=O)N(CCOCCO)C1c1ccccn1)c1cccs1` (centres undefined): 11.8%.

Take `O=S(=O)(NCCc1csc(-c2ccccc2)n1)c1cccnc1`: the inhibition was -1.4%. In the case of `Cc1ccc(C)c2c1cc(C)c1nnc(SCC(=O)Nc3cccc(C(=O)O)c3)n12` it was 4.65%; in that of `Cc1cc(/C=C2/C(=N)N3C(=NC2=O)SN=C3S(C)(=O)=O)c(C)n1-c1ccccc1`, 16.9%.

In the case of `O=C(Cn1cnc2c(cnn2-c2ccccc2)c1=O)NCc1ccccc1`, the inhibition was 6.36%. Take `CCCN(CCC)CC(O)COc1ccccc1C(=O)Nc1ccccc1` (centres undefined): the inhibition is 2.75%. Next, `COc1cc(/C=N/NC(=O)c2cc(C)n(-c3ccc(F)cc3)c2C)cc(OC)c1O`: 47.1%. In the case of `CC(NC(=S)NNS(=O)(=O)c1ccc(C(C)(C)C)cc1)c1ccccc1` (centres undefined), the inhibition was -17.7%. Next, `O=C(c1ccc(F)cc1)C1CCN(Cc2cn[nH]c2-c2ccccc2)CC1`: -14.2%. Next, `O=C(Nc1ccccc1)Nc1nnc(COc2ccccc2F)s1`: 23.7%; `O=C(N/N=C/c1ccc([N+](=O)[O-])o1)c1cn(-c2ccccc2)nc1-c1ccc(F)cc1`: 65.5% (active); `C=C(C)C(=O)Nc1cccc(C2=NOC3(C2)C[C@H](C(N)=O)N(C(=O)C(c2ccccc2)c2ccccc2)C3)c1` (some centres undefined): 79.5% (active). On to `Cc1ccc(C)c2[nH]c(=O)c(CN(Cc3cccnc3)C(=S)NCc3ccco3)cc12`, for which the inhibition is 4.29%.

For `CC1=CC2=NC(=O)/C(=C/c3coc4ccccc4c3=O)C(=N)N2O1`, the inhibition is 1.38%.

The values are drawn from PubChem BioAssay AID1022 (Emory University Molecular Libraries Screening Center, 2008).
